Assay outcomes from PubChem BioAssay.
The list is not random: actives were taken first. Their share in the collection is about 19%.
HT1080-NT tox: qHTS for induction of synthetic lethality in tumor cells producing 2HG: qHTS for the HT-1080-NT fibrosarcoma cell line. HT-1080-NT fibrosarcoma viability, CellTiter-Glo ATP luminescence, 48 h. Potency, µM (highest dose often 46.1 µM), usual class: cytotoxic. hit rate 1.6% among 360,000. AID 686970, 2013;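 note: NT is the 2HG producing partner of a matched IDH1 knockdown line; nearly all actives have a fitted effect of over 55% in size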
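Viability by CellTiter-Glo luminescence after 48 h compound exposure at 37C of HT-1080-NT cells (750/well, RPMI, 5% FBS). % activity scaled between DMSO wells and medium-only wells, then curve-fitted and categorized by curve class.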
TDP1 cell CPT: qHTS for Inhibitors of human tyrosyl-DNA phosphodiesterase 1 (TDP1): qHTS in cells in presence of CPT. chicken DT40 Tdp1-/-;hTDP1 cells + 20 nM CPT, ATP luminescence, 48 h. Potency, µM (titrated, usually from 46.2 µM), actives largely listed as inhibitors. hit rate 12% among 420,000. AID 686979, 2013; note: nearly all actives have a fitted effect of over 55% in size
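Cell growth measured by CellTiter-Glo luminescence after a minimum 48 h, 37 C compound exposure with 20 nM CPT in Tdp1-knockout DT40 cells stably expressing hTDP1, seeded 400/well; qHTS titration format.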
IL1B secr inh: qHTS for Inhibitors of Inflammasome Signaling: IL-1-beta AlphaLISA Primary Screen | THP-1 LPS/ATP IL-1B secretion, AlphaLISA, 16 h; hits give low values | activity change, % at 57.5 µM | hit rate 4.7% among 360,000 | AID 743279, 2014; in the data active = activity change below about -50%; inconclusive = mostly about -30% to -49%
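Secreted IL-1B measured by AlphaLISA bead assay after 16 h compound exposure of THP-1 cells; compounds (final up to 57.5 uM) added 1 h before LPS (250 ng/mL) and ATP (1.25 mM) stimulation; lower signal means less secretion.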
HT1080 IDH1KD tx: qHTS for induction of synthetic lethality in tumor cells producing 2HG: qHTS for the HT-1080-IDH1KD cell line | hit rate 2% among 360,000 | HT-1080 IDH1 knockdown viability, ATP luminescence, 48 h | Potency, µM (doses to about 46.1 µM), hits mostly cytotoxic
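Using the IDH1-knockdown HT-1080 line run in the same batch and compound series as the NT line, viability after 48 h at 37 °C was determined by CellTiter-Glo luminescence and expressed as % activity.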
ELG1 DNA repair: qHTS screen for small molecules that inhibit ELG1-dependent DNA repair in human embryonic kidney (HEK293T) cells expressing luciferase-tagged ELG1. HEK293T ELG1-luciferase reporter, luminescence, 16 h; DNA damage induced by 5-fluorouridine. Potency, µM (titrated, usually from 46.1 µM), hits mostly inhibitors. hit rate 2.3% among 330,000; note: nearly all actives have a fitted effect of over 55% in size
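Reporter activity after DNA damage by 5-fluorouridine is monitored. Compound-treated cells incubate 16 hr at 37 °C, then ONE-Glo is added for 30 min before luminescence reading.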
TDP1 cell noCPT: qHTS for Inhibitors of human tyrosyl-DNA phosphodiesterase 1 (TDP1): qHTS in cells in absence of CPT; Potency, µM (highest dose often 46.2 µM), hits mostly inhibitors; hit rate 15% among 420,000; DT40 Tdp1-/- hTDP1 cells, no CPT, ATP luminescence, 48 h; note: nearly all actives have a fitted effect of over 55% in size
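Chicken DT40 Tdp1-/- cells complemented with human TDP1, screened without camptothecin (DMSO vehicle only), 400 cells/well. Compounds pin-transferred, cells incubated at 37 °C for at least 48 hr. Growth read as ATP-dependent luminescence (CellTiter-Glo, 30 min at RT).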
Each line names hits and unclear results; the compound was inactive in the other large screens. Unless noted, calls come from the whole dose curve; as a rule, active = well fitted curve in the direction sought with a large enough effect; inconclusive = small, poorly fitted or top-dose-only effect, or another doubt; inactive = no such curve, though single readings can be large; an effect the other way counts as inactive or inconclusive.

Cc1ccc([C@@H]2CC(=O)[C@@H]3CN(S(=O)(=O)c4ccc(C)cc4)[C@H](c4ccccc4)C[C@@H]3N2S(=O)(=O)c2ccc(C)cc2)cc1	none (no result: ELG1 DNA repair)
O=C(C1CCN(c2ncnc3c2nc2n3CCCCC2)CC1)N1CCCCC1	TDP1 cell noCPT inconclusive
CCOC(=O)c1cc(N2CCCCC2)nc2ccccc12	TDP1 cell CPT 23.1µM, TDP1 cell noCPT inconclusive (no result: ELG1 DNA repair)
CN(C(=O)c1ccc(S(=O)(=O)N2CCCC2)cc1)C1CCS(=O)(=O)C1 (stereo not drawn)	TDP1 cell CPT inconclusive
COc1ccc(C(=O)NCCn2cc(SCC(=O)Nc3cccc(C)c3)c3ccccc32)cc1	TDP1 cell CPT 16µM, TDP1 cell noCPT inconclusive (no result: HT1080-NT tox, IL1B secr inh, HT1080 IDH1KD tx, ELG1 DNA repair)
Cc1cn2cc(CNC(=O)CN3Cc4ccccc4OC(c4ccccc4F)C3)nc2s1 (stereo not drawn)	TDP1 cell noCPT inconclusive (no result: HT1080-NT tox, IL1B secr inh, HT1080 IDH1KD tx, ELG1 DNA repair)
N#CCCN(Cc1cccnc1)C(=O)c1sc2cc(F)ccc2c1Cl	TDP1 cell CPT inconclusive, TDP1 cell noCPT 15µM
COc1ccc(OCCN2CCC(C(=O)NC(c3ccc(Cl)cc3)c3cccnc3)CC2)cc1 (stereo not drawn)	HT1080-NT tox inconclusive, TDP1 cell CPT inconclusive, HT1080 IDH1KD tx 21µM, TDP1 cell noCPT inconclusive (no result: ELG1 DNA repair)
COc1cccc(-c2noc(C3CCCN(C(=O)c4cccc(F)c4)C3)n2)c1 (stereo not drawn)	TDP1 cell CPT inconclusive, TDP1 cell noCPT inconclusive
FC(F)(F)c1cc(-c2ccc(Cl)cc2)nc(NCc2cccnc2)n1	TDP1 cell CPT inconclusive, ELG1 DNA repair 20.6µM, TDP1 cell noCPT inconclusive
CC(C)(C)c1ccc(S(=O)(=O)Nc2ccc(Cc3ccncc3)cc2)cc1	TDP1 cell CPT inconclusive, IL1B secr inh inconclusive, HT1080 IDH1KD tx inconclusive, TDP1 cell noCPT 16µM
COC(=O)[C@@]12C[C@@H](CC(=O)NCc3cccc4ccccc34)C(=O)N(Cc3ccc4c(c3)OCO4)C1=CCC(C)(C)C2	HT1080-NT tox inconclusive, TDP1 cell CPT inconclusive, IL1B secr inh -87, HT1080 IDH1KD tx inconclusive, TDP1 cell noCPT 13µM (no result: ELG1 DNA repair)
Cc1ccc2nc(NC(=O)c3ccc(Cl)s3)sc2c1	TDP1 cell CPT 21µM, ELG1 DNA repair inconclusive, TDP1 cell noCPT inconclusive
Cn1c(=O)n(Cc2ccccc2)c2ccccc21	none
CCC(C)NC(=O)CCc1c(C)nc2c(c(C)nn2-c2ccccc2)c1C (stereo not drawn)	TDP1 cell CPT 10.3µM, TDP1 cell noCPT 23.1µM
Cc1ccc(-c2nc(CSCC(=O)N3CCCC3)c(C)o2)cc1	none
COc1ccc(NC(=O)N2CC[C@@]3(CCCN(C(=O)c4cccc(F)c4)C3)C2)cc1	TDP1 cell CPT inconclusive (no result: HT1080-NT tox, IL1B secr inh, HT1080 IDH1KD tx, ELG1 DNA repair)
CC1(Oc2ccc(Cl)cc2)CCN(Cc2ccc(-c3ccccn3)cc2)C1 (stereo not drawn)	TDP1 cell CPT inconclusive, TDP1 cell noCPT inconclusive (no result: ELG1 DNA repair)
CC[C@@]12C(=O)N(c3ccc(OC)cc3)C(=O)N1[C@H](c1ccc(Cl)cc1)[C@@H]1C(=O)N(C3CCCCC3)C(=O)[C@@H]12	TDP1 cell CPT 21µM, IL1B secr inh inconclusive, TDP1 cell noCPT inconclusive
COC(=O)CC(NC1CCN(c2nc(C)c3cc4c(cc3n2)CCC4)CC1)C(=O)OC (stereo not drawn)	none (no result: HT1080-NT tox, IL1B secr inh, HT1080 IDH1KD tx, ELG1 DNA repair)
Nc1cc(C(=O)OCC(=O)NNC(=O)c2ccccc2)ccc1Cl	none
COc1ccc(O)c(/C=C2/SC(=S)N(Cc3ccccc3)C2=O)c1	TDP1 cell CPT inconclusive, TDP1 cell noCPT 21µM
O=C1c2ccc3c4c(ccc(c24)C(=O)N1CCCCO)C(=O)N(CCCCO)C3=O	HT1080-NT tox 23µM, TDP1 cell CPT 2.1µM, IL1B secr inh -72, HT1080 IDH1KD tx 12µM, ELG1 DNA repair 2.1µM, TDP1 cell noCPT 2.6µM
O=[N+]([O-])/C(C(Cl)=C(Cl)Cl)=C(\Sc1ccccc1)N1CCCCC1	TDP1 cell CPT 18µM, TDP1 cell noCPT 23µM
N#CCCn1cc(/C=C2\NC(=S)N(c3ccccc3)C2=O)c(-c2ccc(-c3ccccc3)cc2)n1	TDP1 cell CPT 6.5µM, TDP1 cell noCPT 8.2µM
CC1(CCc2ccc3c(c2)OCO3)NC(=O)c2ccccc2N1 (stereo not drawn)	HT1080-NT tox inconclusive, TDP1 cell CPT 23µM, HT1080 IDH1KD tx inconclusive, TDP1 cell noCPT inconclusive
COc1ccc(CC(N)c2csc(Nc3cc(NCCCO)ncn3)n2)cc1 (stereo not drawn)	TDP1 cell CPT inconclusive, IL1B secr inh -57, HT1080 IDH1KD tx inconclusive, TDP1 cell noCPT inconclusive (no result: ELG1 DNA repair)
O=C(CN1CCCc2ccccc21)N1CCc2ccccc21	TDP1 cell CPT 16µM, TDP1 cell noCPT inconclusive
CCOC(=O)c1ccc(S(=O)(=O)N2CCN(C(=O)c3cccc(S(=O)(=O)N4CC(C)OC(C)C4)c3)CC2)cc1 (stereo not drawn)	TDP1 cell CPT 16µM, TDP1 cell noCPT 9.2µM (no result: ELG1 DNA repair)
CC(=O)c1ccc(OCCCC(=O)OCC(=O)N2CCN(S(=O)(=O)c3ccc(C)cc3C)CC2)cc1	none (no result: ELG1 DNA repair)
COC(=O)c1ccc(C23CC4(C2)[C@H](CN(C)[C@@H]4c2ccccc2)C3c2ccc(C(F)(F)F)cc2)cc1 (stereo partly drawn)	TDP1 cell CPT inconclusive, TDP1 cell noCPT inconclusive
CCCC(=O)Nc1nc(-c2ccc3c(c2)CCN3S(C)(=O)=O)cs1	TDP1 cell CPT inconclusive, IL1B secr inh inconclusive, ELG1 DNA repair inconclusive, TDP1 cell noCPT 23µM
